From PubChem
Lassa entry inh: inhibitors of Lassa virus binding or cell entry; Lassa virus pseudotype entry inhibition, cell reporter; Potency, µM (series often up to 37.9 µM), for the others: top-dose activity change, negative = inhibition, usual class: inhibitors; 1.2% of 300,000 active; AID 540256; calls by dose curve; tested in HEK293 cells; note: potency is the fitted concentration of half-maximal effect; % is set by controls: 0 for no effect and ±100 for the full control effect; nearly all actives have a fitted effect of over 50% in size
Shiga toxin inh: inhibitors of Shiga toxin in Vero cells | 9.2% of 290,000 active | Vero cells, Shiga toxin protein synthesis inhibition reporter | inhibition, % at 38.7 µM; in the data active = inhibition mostly above about 28%, no sharp cut-off; inactive = mostly below about 43%; note: 0% is about no effect
CHX counter: counter-screen for Shiga toxin inhibitors: cycloheximide protein synthesis inhibition. cell reporter, cycloheximide protein synthesis inhibition counterscreen. max response, %. 12% of 300,000 active. AID 2314; in the data active = max response mostly above about 13%, no sharp cut-off; inactive = mostly below about 14%; note: read at 38.3 µM for the half of the compounds with a filed dose; 0% is about no effect
Pf growth 48h: P. falciparum growth inhibition at 48 hours (one generation) | 5.9% of 310,000 active | Potency, µM (top dose mostly 28.7 µM), without a hit: at the top dose activity change, negative = inhibition, most hits filed as inhibitors | P. falciparum luciferase growth in erythrocytes, 48 h; note: potency is the fitted concentration of half-maximal effect; % is set by controls: 0 for no effect and ±100 for the full control effect
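Growth was read as firefly luciferase luminescence after a 48 h, 37 C, 5% CO2 exposure of compounds to reporter-bearing P. falciparum cultures (0.1% parasitemia, 2% hematocrit final) in Albumax-supplemented RPMI 1640.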
Pf growth 96h: P. falciparum growth inhibition at 96 hours; P. falciparum luciferase reporter growth, 96 h; Potency, µM (doses to about 28.7 µM), inactives show at the highest dose activity change, negative = inhibition, actives largely listed as inhibitors; 6.9% of 320,000 active; AID 504834; note: potency is the fitted concentration of half-maximal effect; % is set by controls: 0 for no effect and ±100 for the full control effect
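Readout is luminescence from an integrated firefly luciferase in P. falciparum. Red cells, 2% hematocrit and 0.05% parasitemia final, were cultured with compound through two parasite generations (96 hours) at 37 C, 5% CO2.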
Marburg entry inh: Marburg virus entry inhibition; Potency, µM (titrated, usually from 37.8 µM), for inactives: at the highest dose activity change, negative = inhibition, most hits filed as inhibitors; AID 540276; 1.8% of 300,000 active; Marburg virus pseudotyped entry inhibition, cell reporter; calls by dose curve; tested in HEK293 cells; note: potency is the fitted concentration of half-maximal effect; % is set by controls: 0 for no effect and ±100 for the full control effect
Active calls of the source: *; [ ] = another dose, or the depositor's remark. Compounds with a hit are over-represented: about 19% of the library has one in this group of screens. Unless noted, calls come from the whole dose curve; as a rule, active = well fitted inhibition curve with a large enough effect; inconclusive = small, poorly fitted or top-dose-only effect, or another doubt; inactive = no such curve, though single readings can be large or run the other way.

Results for O=C(C1CCCN(c2ncnc3c2nc2n3CCCCC2)C1)N1CCN(c2cccc(Cl)c2)CC1 (stereo unspecified) ?
Shiga toxin inh: -20; CHX counter: 13; Pf growth 48h: 13µM*; Pf growth 96h: inconclusive

Results for c1ccc(C2=Nc3cccnc3C(c3ccccc3)=NN2)cc1 ?
Lassa entry inh: 1%[46.1 µM]; Shiga toxin inh: 92*; CHX counter: 34*; Pf growth 48h: -3%; Pf growth 96h: 9%; Marburg entry inh: inconclusive

How did OC(COc1ccc(Cl)cc1)CSc1ccccn1 (stereo unspecified) do in these assays?
Shiga toxin inh: 21; CHX counter: 27*; Pf growth 48h: 28%; Pf growth 96h: inconclusive

What do the screens show for `CCOc1cc(/C=C2\SC(=N)N(c3nonc3N)C2=O)ccc1OCCN1CCOCC1`?
Shiga toxin inh: 22; CHX counter: 14*; Pf growth 48h: 1.3µM*; Pf growth 96h: inconclusive

How did C=CCSc1nnc(-c2ccc([N+](=O)[O-])cc2)o1 do in these assays?
Shiga toxin inh: 80; CHX counter: 19*; Pf growth 48h: 61%; Pf growth 96h: 65%[1.15 µM]

What do the screens show for `CCOC(=O)c1sc(NC(=O)/C=C/c2c(F)cccc2Cl)nc1C`?
Lassa entry inh: 2%; Shiga toxin inh: -7; CHX counter: 40*; Pf growth 48h: 9%; Pf growth 96h: 56%; Marburg entry inh: 4%

What do the screens show for `COc1cccc(Nc2nc(-c3sc(NC(=O)CC(C)C)nc3C)cs2)c1`?
Shiga toxin inh: 15; CHX counter: 12; Pf growth 48h: inconclusive; Pf growth 96h: 13µM*

What do the screens show for `COc1cccc(C2N=C(c3ccccc3C)NO2)c1OC` (stereo unspecified)?
Lassa entry inh: 0%; Shiga toxin inh: 51*; CHX counter: 27*; Pf growth 48h: 63%; Pf growth 96h: 79%; Marburg entry inh: 13%[46.1 µM]

What do the screens show for `Brc1ccc(-c2nc(-c3ccccn3)no2)o1`?
Lassa entry inh: 8.9µM*; Shiga toxin inh: -6; CHX counter: 14*; Pf growth 48h: 188%; Pf growth 96h: inconclusive; Marburg entry inh: 7.9µM*

What do the screens show for `COc1ccc(-c2c(C)nc3c(-c4ccc(F)cc4)cnn3c2N)cc1`?
Shiga toxin inh: 53*; CHX counter: 66*; Pf growth 48h: 290%; Pf growth 96h: 58%

What do the screens show for `CCOC(=O)CSc1nc2ccc(NC(C)=O)cc2s1`?
Lassa entry inh: 1%; Shiga toxin inh: -13; CHX counter: -5; Pf growth 48h: 8%; Marburg entry inh: inconclusive

How did Cc1oc2ncnc(N)c2c1C do in these assays?
Lassa entry inh: -3%; Shiga toxin inh: 10; CHX counter: 4; Pf growth 48h: 14%; Pf growth 96h: 139%; Marburg entry inh: -20%

What do the screens show for `C#CCSc1nc2[nH]ncc2c(=O)[nH]1`?
Lassa entry inh: 12%; Shiga toxin inh: -4; CHX counter: -2; Pf growth 48h: 3%; Pf growth 96h: 3%; Marburg entry inh: inconclusive

Results for Cc1nn2c(-c3ccncc3)ccnc2c1Br ?
Lassa entry inh: 6%[46.1 µM]; Shiga toxin inh: -10; CHX counter: -1; Pf growth 48h: inconclusive; Pf growth 96h: inconclusive; Marburg entry inh: inconclusive

How did COc1ccc(CN2C(=O)c3cccnc3C2=O)cc1S(=O)(=O)NCc1ccccc1 do in these assays?
Shiga toxin inh: -2; CHX counter: -8; Pf growth 48h: 12%; Pf growth 96h: 33%

Results for COc1ccc(N2CCN(C(=O)CSc3nnc(CNc4ccccc4)o3)CC2)cc1 ?
Lassa entry inh: 6%; Shiga toxin inh: 19; CHX counter: -5; Pf growth 48h: inconclusive; Pf growth 96h: 38%; Marburg entry inh: -12%

Results for CCC(=O)Nc1nn(C)c2nc3c(C)cccc3cc12 ?
Lassa entry inh: -2%; Shiga toxin inh: -15; CHX counter: 7; Pf growth 48h: inconclusive; Pf growth 96h: -10%; Marburg entry inh: -16%

What do the screens show for `O=C(NCC1CCOCC1)c1cc(COc2cccc(C(F)(F)F)c2)on1`?
Shiga toxin inh: -2; CHX counter: -3; Pf growth 48h: 18%; Pf growth 96h: -3%
